NPC1 prom act – NPC1 promoter activation; hit rate 2.4% among 320,000; Huh7 NPC1 promoter luciferase reporter, 24 h; AID 485313; Potency, µM (titrated, usually from 9.22 µM), for inactives: at the top dose activation, most hits filed as activators; note: % of control where 0% means no effect; nearly all actives have a fitted effect of over 60% in size
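Compounds in DMSO were transferred onto Huh7 NPC1-luciferase reporter cells pre-incubated 2 h; after 24 h at 37 °C, Amplite reagent was dispensed and luminescence recorded 10 min later.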
Rab9 prom act – activates the Rab9 promoter; Huh7 Rab9 promoter-luciferase reporter, luminescence, 24 h; hit rate 2.8% among 320,000; Potency, µM (doses to about 9.22 µM), inactives show top-dose activation, negative = inhibition, hits mostly activators; note: % of control where 0% means no effect; nearly all actives have a fitted effect of over 60% in size
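Luminescence read-out: Huh7 cells stably expressing Rab9-luciferase, treated 24 h with compound at 37 °C, then lysed with luciferase reagent for 10 min at ambient before reading.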
SMN2 splice enh – enhancers of SMN2 splice variant expression; HEK293 SMN2-luciferase splicing reporter, luminescence, 30-36 h; Potency, µM (series often up to 46.1 µM), for the others: top-dose activity change, positive = activation, hits mostly activators; hit rate 2.8% among 210,000; AID 1458; note: % of control where 0% means no effect; nearly all actives have a fitted effect of over 55% in size
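qHTS luciferase splicing reporter: luminescence rises when SMN2 exon 7 is included in transfected HEK293 cells. Compound exposure lasted 30-36 h at 37C, with 4.5 mM final sodium butyrate as control, followed by a ONE-Glo read.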
FLuc modulator – counter-screen for miR-21 project: firefly luciferase inhibitors or activators | purified FLuc, Km substrates, luminescence inhibition | Potency, µM (doses to about 57.5 µM), without a hit: top-dose activity change, negative = inhibition, most hits filed as inhibitors | hit rate 6.9% among 360,000 | AID 588342;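 note: plate controls were vehicle for no effect and reference inhibitor for full effect; nearly all actives have a fitted effect of over 55% in size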
Target sequence (P08659 whole entry, looked up): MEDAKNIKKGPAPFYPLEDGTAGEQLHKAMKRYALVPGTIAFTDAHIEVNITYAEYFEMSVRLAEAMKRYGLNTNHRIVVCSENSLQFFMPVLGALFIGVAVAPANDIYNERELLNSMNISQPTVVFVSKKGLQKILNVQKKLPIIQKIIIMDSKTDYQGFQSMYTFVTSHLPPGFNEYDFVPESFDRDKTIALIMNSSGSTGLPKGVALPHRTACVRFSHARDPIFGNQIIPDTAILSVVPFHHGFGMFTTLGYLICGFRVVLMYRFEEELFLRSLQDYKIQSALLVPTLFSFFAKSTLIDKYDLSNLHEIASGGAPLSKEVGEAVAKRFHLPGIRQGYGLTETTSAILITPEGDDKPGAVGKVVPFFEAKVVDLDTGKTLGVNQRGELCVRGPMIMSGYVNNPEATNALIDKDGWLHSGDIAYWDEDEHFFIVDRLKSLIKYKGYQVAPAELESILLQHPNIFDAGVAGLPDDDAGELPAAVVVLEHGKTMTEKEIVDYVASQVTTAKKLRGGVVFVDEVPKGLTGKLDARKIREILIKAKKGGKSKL
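Purified P. pyralis luciferase, 10 nM final, with Km-level 10 uM D-luciferin and 10 uM ATP in 50 mM Tris acetate pH 7.5, 10 mM Mg acetate, 0.01% Tween-20, 0.05% BSA; 6-point qHTS titration about 60 µM downward; luminescence read.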
ELG1 genotoxic – genotoxicity induction in ELG1-luciferase HEK293T cells | Potency, µM (series often up to 46 µM), inactives show at the highest dose activity change, positive = activation, most hits filed as activators | HEK293T ELG1-luciferase reporter, luminescence, 16 h | AID 504466 | hit rate 1.3% among 330,000; note: % of control where 0% means no effect; nearly all actives have a fitted effect of over 60% in size
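Genotoxicity was scored as increased ELG1-luciferase reporter signal, measured by ONE-Glo luminescence (30 min, room temperature). Compound or vehicle exposure of the HEK293T reporter cells lasted 16 hr at 37°C.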
* = called active by the depositor; ? = inconclusive; / = no result shown. In the library only some 7.4% were active in any assay of this set; here they are far more common. Calls come from the whole dose curve; as a rule, active = well fitted curve in the direction sought with a large enough effect; inconclusive = small, poorly fitted or top-dose-only effect, or another doubt; inactive = no such curve, though single readings can be large; an effect the other way counts as inactive or inconclusive. Potency is the fitted concentration of half-maximal effect.

SMILES | NPC1 prom act | Rab9 prom act | SMN2 splice enh | FLuc modulator | ELG1 genotoxic
Cc1ccc(C(=O)Nc2ccccc2C(=O)O)cc1NC(=O)COc1c(C)cccc1C | -3% | -5% | 13% | 13µM* | -3%
O=C(Nc1cc(Cl)ccc1Cl)C1(c2cccs2)CCOCC1 | / | / | / | 7% | /
CCCCn1c(=O)c2oc3ccccc3c2n(Cc2cccc(F)c2)c1=O | / | / | / | 0% | /
COc1ccccc1OCc1cc(C(=O)N2CCCC(OCc3cccnc3)C2)no1 (stereo not given) | 1.8µM* | 2.5µM* | / | 13µM* | 8.2µM*
CCOc1cccc(C(=O)Nc2nccs2)c1 | ? | ? | ? | 15µM* | ?
Cc1nc2cc(NC(=O)c3ccc(Cl)cc3)ccc2n1C | 0.28µM* | 0.28µM* | / | 4.3µM* | 1µM*
N#Cc1ccc(C(=O)Nc2nc3ccccc3[nH]2)cc1 | 1.8µM* | 1.8µM* | / | 2.4µM* | ?
Cc1ccccc1-c1nc2ccccc2o1 | -1% | -6% | -8% | 8.5µM* | 3%
C/C(=N\NC(=O)c1sccc1C)c1cccnc1 | ? | ? | / | 13µM* | ?
CCOc1ccc(Nc2c(S(=O)(=O)c3ccc(Cl)cc3)cnc3ccc(OC)cc23)cc1 | / | / | -39% | 1% | /
Cc1cc(C(=O)Nc2c(C)nc3ccccn3c2=O)ccc1[N+](=O)[O-] | / | / | / | -4% | /
CC(C)(C)c1cc(NC(=O)c2cccc([N+](=O)[O-])c2)no1 | 2.2µM* | 1.4µM* | 2.8µM* | ? | ?
O=C(NCc1ccc(Cl)cc1)c1ccc2c(Cl)c3c(nc2c1)CCCC3 | / | / | -6% | 3% | /
COc1ccc(-c2noc(-c3cc(C(C)C)[nH]n3)n2)cc1 | / | / | / | 21µM* | /
Nc1c(-c2ccc(Cl)cc2)nnn1-c1ccccc1 | 3.2µM* | 2.2µM* | / | ? | ?
CCOCC(=O)Nc1c(C(=O)Nc2ccccc2OC)oc2ccccc12 | 29% | ? | -11% | -18% | 10%
Cn1cnc(S(=O)(=O)N2CCC(C(=O)N3CCN(c4ccccc4F)CC3)CC2)c1 | / | / | / | -1% | /
Cc1cc(N2CCOCC2)n2ncc(-c3ccc(Cl)cc3)c2n1 | 2.2µM* | 0.63µM* | / | 0.6µM* | ?
O=C(COc1ccc(Cl)cc1)Nc1cccc(-c2ccc(N3CCOCC3)nn2)c1 | 3.2µM* | 1.6µM* | / | 1.3µM* | 2.1µM*
Cc1ccc2occ(CC(=O)N(Cc3ccc(C(C)C)cc3)C3CCS(=O)(=O)C3)c2c1 (stereo not given) | / | / | 0% | 3% | /
CCN(C(=O)C1CCC(CNS(=O)(=O)c2cccc3nsnc23)CC1)c1cccc(C)c1 (stereo not given) | / | / | -28% | 2% | /
CCNC(=O)COC(=O)c1cc(-c2ccc(OC)cc2)nc2ccccc12 | 13% | 18% | -1% | 5.4µM* | 7%
CCOc1ccc2nc(NC(=O)CSCC(=O)Nc3cc(C)on3)sc2c1 | ? | 3.2µM* | / | ? | ?
O=C(NCc1ccccn1)c1cn(-c2ccccc2)nc1-c1ccc(Cl)cc1 | -2% | -5% | 12% | 19µM* | 0%
COc1cccc(/C=N/n2c(=S)n(C)c3ccccc32)c1OC | -3% | -5% | -25% | 11µM* | 3%
SMILES | NPC1 prom act | Rab9 prom act | SMN2 splice enh | FLuc modulator | ELG1 genotoxic
O=C(Nc1sc2c(c1C(=O)O)CCCC2)c1ccc(Cl)cc1 | 25% | 27% | / | 19µM* | -2%
COc1ccccc1N1CCN(C(=O)c2cc3c(=O)oc4ccccc4c3s2)CC1 | / | / | 2% | 0% | /
COc1cc(OC)cc(C(=O)Nc2cccc(-c3cn4ccsc4n3)c2)c1 | / | / | / | 6µM* | /
Cc1c(OCC(=O)N(C)C)ccc2c3c(c(=O)oc12)CCCCC3 | 4% | 1% | 1% | -8% | 3%
CC(C)(C)C(=O)NC(=S)Nc1cccc(C(=O)O)c1 | 2.8µM* | 0.79µM* | / | 19µM* | ?
Cc1ccc(-n2nc(C(=O)NCc3ccc(F)cc3Cl)c3c4ccccc4n(C)c3c2=O)cc1 | / | / | -4% | -2% | /
COc1ccc(NC(=O)c2ccc3nc(C)sc3c2)cc1 | 1µM* | 1µM* | / | ? | ?
CCOc1ccc(/C=N/Nc2ccccn2)cc1OC | ? | 2.8µM* | 14µM* | 5.4µM* | 21µM*
O=S(=O)(c1ccccc1)n1nc(-c2ccc(Cl)cc2)nc1NCc1ccccc1 | / | / | 19% | 2% | /
CCCCc1ccc(-c2ccc(C)cc2O)nc1 | 0.5µM* | 0.63µM* | 22µM* | 0.43µM* | 1.5µM*
CC(CN1CCCCC1)OC(=O)c1ccc2c(c1)OCCO2 (stereo not given) | 23% | 22% | / | ? | ?
COc1cc(/C=N/N=C(/N)c2nonc2N)cc(Br)c1OCc1ccccc1C | 1% | -6% | -23% | -1% | 2%
CCOc1ccccc1OCCCOc1ccc([N+](=O)[O-])cc1Cl | -4% | 0% | -23% | 9.5µM* | 0%
Cc1nn(C)cc1/C=N/NC(=S)Nc1ccccc1 | ? | 2µM* | 26% | 5.4µM* | 17%
CC(C)(C)n1ncc2c(=O)n(Cc3ccc([S+](=O)([O-])N4CCOCC4)cc3)cnc21 | / | / | / | 4% | /
Cc1ccc2c(c1)-c1c(cnc3cc(-c4ccc(Cl)cc4)nn13)CO2 | / | / | 3% | -7% | /
CC(=O)Nc1ccc(NC(=O)/C(Cl)=C/c2ccccc2)cc1 | 23% | ? | -6% | 11µM* | -1%
CC(=O)c1cc2c(cc1NC(=O)CSc1nc3ccccc3o1)OCO2 | 20% | ? | ? | 0% | 10µM*
O=C(/C=C/Nc1ccc([N+](=O)[O-])cc1Br)c1cccc2ccccc12 | 3.2µM* | 1.1µM* | 5.6µM* | 2.4µM* | ?
Oc1ccccc1C1NN=C(c2ccccc2)S1 (stereo not given) | ? | ? | / | 0.48µM* | ?
CCOC(=O)Cc1csc(NC(=O)/C=C\c2ccccc2)n1 | 22% | 9% | 4% | 5.4µM* | -2%
O=C(Nc1ccccc1N1CCOCC1)c1cc2c(s1)CCCCC2 | 27% | ? | / | 4.8µM* | 7%
COc1ccc(-c2[nH]c3ccccc3c2SCCNC(=O)c2cc(OC)c(OC)c(OC)c2)cc1 | / | / | -13% | -10% | /
CC(C)(C)c1nc(SCC(=O)Nc2nc3c(s2)CCCC3)c2ccccc2n1 | -3% | 17% | 3.2µM* | 2% | -6%
CCc1ccc(C(=O)c2cn(CC(=O)Nc3ccc4c(c3)OCO4)c3ccc(CC)cc3c2=O)cc1 | / | / | 9% | -2% | /
O=C1CCCC=C1[C@@H](O)CCOC(c1ccccc1)(c1ccccc1)c1ccccc1 | / | / | 9% | / | /
CCOC(=O)c1ccc(Nc2nc3nonc3nc2Nc2cccc(C)c2C)cc1 | / | / | -42% | ? | /
Nc1c(C(=O)N/N=C/c2ccc(Cl)cc2)cnn1-c1ccccc1 | 29% | ? | / | 6% | 14%
CC1CCCCN1C(=O)CSc1nnc(-c2ccccc2F)o1 (stereo not given) | 2.5µM* | 2.5µM* | / | ? | ?

Screening results from PubChem BioAssay.
